# Results filed as inconclusive are left out. A call without a number means that no potency is given here. Unmarked numbers belong to inactive results. Calls of active or inactive are those of the source. Unless noted, calls follow the shape of the dose curve; as a rule, active = well fitted curve in the direction sought with a large enough effect in the repeat runs; inconclusive = weak or mixed curves; inactive = no such curve, though single readings can be large; an effect the other way counts as inactive or inconclusive.
# Legend:
# [1] = qHTS assay to identify small molecule agonists of the vitamin D receptor (VDR) signaling pathway - cell viability counter screen (AID 743224); also: nearly all actives have a fitted effect of over 50% in size; also: potency is read from the fitted curve at half-maximal effect; as to activity change, negative = cytotoxicity: series mostly up to about 63 µM
# Procedure, shortened: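 Counter screen run in the same wells as the VDR-bla reporter assay: CellTiter-Glo luminescence, 30 min at room temperature, after 16 h compound treatment at 37C of cells pre-plated for 4 h.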
# [2] = qHTS assay to identify small molecule antagonists of the vitamin D receptor (VDR) signaling pathway - cell viability counter screen (AID 743225); also: nearly all actives have a fitted effect of over 50% in size
# Procedure, shortened: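 HEK293T VDR-bla; cpd + 1a,25-(OH)2D3 3 nM final, 16 h 37C/5% CO2; B/G FRET substrate 2 h RT; then CellTiter-Glo 30 min RT, luminescence.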
# [3] = qHTS assay to identify small molecule agonists of the NFkB signaling pathway (AID 1159509; active = well fitted curve in the direction sought with a large enough effect in the signal ratio in the repeat runs, not every such curve was filed as active; the % refers to the signal ratio; also: series mostly up to about 61 µM)
# Procedure, shortened: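 Pathway activation was measured in ME-180 cells stably expressing beta-lactamase under NF-kB response element control. Substrate cleavage was read as the 460/530 nm emission shift after 5 hr compound incubation.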
# [4] = qHTS assay to identify small molecule agonists of the NFkB signaling pathway - cell viability counter screen (AID 1159515; calls by dose curve; also: series mostly up to about 61 µM; nearly all actives have a fitted effect of over 55% in size)
# Procedure, shortened: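 Read by CellTiter-Glo luminescence (30 min, room temperature) in the wells also used for the beta-lactamase FRET read. ME-180 NFkB-bla cells at 2,000 per well were plated overnight, then exposed to compound for 5 hr at 37 C.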
# [5] = qHTS assay to identify small molecule agonists of the endoplasmic reticulum stress response signaling pathway (AID 1159516; active = well fitted activation curve with a large enough effect in the signal ratio in the repeat runs, not every such curve was filed as active; the % refers to the signal ratio)
# Procedure, shortened: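 Ratiometric FRET readout (405 nm excitation; 460 and 530 nm emission) of a beta-lactamase gene driven by the ER stress response element, after 2 hr substrate loading. HeLa ESRE-bla cells were seeded overnight and treated with compounds for only 5 hr at 37 C.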
# [6] = qHTS assay to identify small molecule agonists of the endoplasmic reticulum stress response signaling pathway - cell viability counter screen (AID 1159517; calls by dose curve; also: series mostly up to about 61 µM; nearly all actives have a fitted effect of over 50% in size)
# Procedure, shortened: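 ESRE-bla HeLa cells (1,500/well) were plated overnight at 37 C and exposed to compounds for 5 hr. After the 2 hr beta-lactamase substrate read, CellTiter-Glo went into the same wells, and luminescence was read after 30 min at room temperature.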
# [7] = qHTS assay to identify small molecule antagonists of the retinoid-related orphan receptor gamma (ROR-gamma) signaling pathway - cell viability counter screen (AID 1159520); also: nearly all actives have a fitted effect of over 50% in size; also: potency is read from the fitted curve at half-maximal effect
# Procedure, shortened: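 Cytotoxicity was read from cellular ATP (CellTiter-Glo luminescence) after 16 hr at 37 C with 1 uM doxycycline induction. The inducer was added 2 hr after compound transfer to Tet-on ROR gamma CHO cells.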
# [8] = molecular target: Nuclear receptor ROR-gamma (Homo sapiens) (UniProt P51449); assay: qHTS assay to identify small molecule antagonists of the retinoid-related orphan receptor gamma (ROR-gamma) signaling pathway (AID 1159521; also: nearly all actives have a fitted effect of over 50% in size; also: potency is read from the fitted curve at half-maximal effect;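 as to activity change, negative = inhibition: CHO cells with doxycycline inducible ROR-gamma driving an RORE luciferase reporter; top concentration of the series differs between compounds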)
# Procedure, shortened: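 Cells were plated, rested 4 h at 37 C, exposed to compounds for 2 h, then given 1 uM final doxycycline hyclate to induce RORγ expression. After 16 h, ONE-Glo luminescence from the ROR response element reporter was measured.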
# [9] = qHTS assay to identify small molecule agonists of the AP-1 signaling pathway - cell viability counter screen (AID 1159525; calls by dose curve; also: nearly all actives have a fitted effect of over 55% in size)
# Procedure, shortened: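 Intracellular ATP by Cell Titer Glo luminescence (30 min, RT) in the same ME-180 AP-1-bla wells after the 5 h compound exposure at 37 °C. Normalised to tetra n-octyl ammonium bromide and DMSO controls.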
# [10] = qHTS assay to identify small molecule agonists of the AP-1 signaling pathway (AID 1159526; calls by dose curve)
# [11] = qHTS assay to identify small molecule antagonists of the retinoid acid receptor (RAR) signaling pathway - cell viability counter screen (AID 1159551); also: nearly all actives have a fitted effect of over 35% in size
# Procedure, shortened: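 Cytotoxicity counter screen: ATP content quantified by CellTiter-Glo luminescence in C3RL4 cells treated 6 hr at 37 C with compound and retinol (1 uM final). Cells plated at 1,000/well and cultured overnight before dosing.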
# [12] = qHTS assay to identify small molecule antagonists of the retinoic acid receptor (RAR) signaling pathway (AID 1159552; also: nearly all actives have a fitted effect of over 50% in size; also: potency is read from the fitted curve at half-maximal effect)
# Procedure, shortened: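 Retinol at 1 uM final stimulated RARE-luciferase expression in C3RL4 cells exposed to test compounds for 6 hr at 37 C. Reduced luminescence, read 30 min after detection reagent, indicated pathway antagonism.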
# [13] = qHTS assay to identify small molecule agonists of the RXR signaling pathway - cell viability counter screen (AID 1159529)
# Procedure, shortened: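 Steps: seed RXR-alpha-UAS-bla HEK 293T cells in assay medium containing 2% charcoal-stripped FBS; incubate 5 hr; add compounds in DMSO; incubate 16 hr at 37 C; after the bla read, add CellTiter-Glo and read luminescence at 30 min.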
# [14] = qHTS assay to identify small molecule agonists of the retinoic acid receptor (RAR) signaling pathway (AID 1159553); also: potency is read from the fitted curve at half-maximal effect
# Procedure, shortened: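 Luminescence was measured 30 min after luciferase reagent addition at room temperature. Before that, C3RL4 reporter cells (1,000 per well, plated overnight) were treated with compound for 6 hr at 37 C and 5% CO2.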
# [15] = molecular target: Retinoic acid receptor RXR-alpha (Homo sapiens) (UniProt P19793); assay: qHTS assay to identify small molecule agonists of the RXR signaling pathway (AID 1159527; calls by dose curve; also: nearly all actives have a fitted effect of over 35% in size)
# Retinoic acid receptor RXR-alpha (Homo sapiens), sequence (P19793 whole entry, looked up): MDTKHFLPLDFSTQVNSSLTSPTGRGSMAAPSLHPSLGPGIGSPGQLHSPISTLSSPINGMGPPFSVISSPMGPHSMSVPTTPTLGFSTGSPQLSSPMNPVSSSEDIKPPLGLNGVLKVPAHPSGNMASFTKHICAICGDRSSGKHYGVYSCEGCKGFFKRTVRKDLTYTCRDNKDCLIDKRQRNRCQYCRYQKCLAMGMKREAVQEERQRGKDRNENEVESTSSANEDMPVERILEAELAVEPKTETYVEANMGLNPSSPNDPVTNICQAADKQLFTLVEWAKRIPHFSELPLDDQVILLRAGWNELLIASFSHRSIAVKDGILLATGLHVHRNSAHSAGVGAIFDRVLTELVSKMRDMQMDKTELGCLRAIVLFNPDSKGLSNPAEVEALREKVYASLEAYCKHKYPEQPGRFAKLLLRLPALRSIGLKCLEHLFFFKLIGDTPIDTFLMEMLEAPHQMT
# Procedure, shortened: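 Cells plated at 2,000/well, rested 5 hr at 37 C, pin-dosed with DMSO compound solutions, incubated 16 hr, then loaded with B/G FRET substrate for 2 hr at RT before dual-emission fluorescence reading.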
compound,measurement,setting,value
CCOP(=S)(OCC)SCSc1ccc(Cl)cc1,Potency,[1],inactive
same,outcome,[2],inactive
same,outcome,[3],inactive
same,outcome,[4],inactive
same,outcome,[5],inactive
same,Potency,[6],inactive
same,Potency,[7],inactive
same,Potency,[8],inactive
same,Potency,[9],inactive
same,outcome,[10],inactive
same,Potency,[11],inactive
same,Potency,[12],inactive
Nc1cnn(-c2ccccc2)c(=O)c1Cl,Potency,[1],inactive
same,outcome,[2],inactive
same,outcome,[3],inactive
same,outcome,[4],inactive
same,outcome,[5],inactive
same,Potency,[6],inactive
same,Potency,[7],inactive
same,Potency,[8],inactive
same,Potency,[9],inactive
same,outcome,[10],inactive
same,Potency,[13],inactive
same,Potency,[11],inactive
CNC(=O)Oc1cccc(C(C)C)c1,Potency,[1],inactive
same,outcome,[2],inactive
same,outcome,[3],inactive
same,outcome,[4],inactive
same,outcome,[5],inactive
same,Potency,[6],inactive
same,Potency,[7],inactive
same,Potency,[8],inactive
same,Potency,[9],inactive
same,outcome,[10],inactive
same,Potency,[13],inactive
same,Potency,[11],inactive
CC(=O)Nc1cc([As](=O)(O)O)ccc1O,Potency,[1],inactive
same,outcome,[2],inactive
same,outcome,[3],inactive
same,outcome,[4],inactive
same,outcome,[5],inactive
same,Potency,[6],inactive
same,Potency,[7],inactive
same,Potency,[8],inactive
same,Potency,[9],inactive
same,outcome,[10],inactive
same,Potency,[13],inactive
same,Potency,[12],inactive
same,Potency,[14],inactive
CN1C[C@@H](NS(=O)(=O)N(C)C)C[C@@H]2c3cccc4c3c(cn4C)C[C@H]21,outcome,[2],inactive
same,outcome,[3],inactive
same,outcome,[4],inactive
same,outcome,[5],inactive
same,Potency,[6],inactive
same,Potency,[7],inactive
same,Potency,[8],inactive
same,Potency,[9],inactive
same,outcome,[10],inactive
same,Potency,[13],inactive
same,Potency,[11],inactive
CCOC(=O)C(c1c(O)c2ccccc2oc1=O)c1c(O)c2ccccc2oc1=O,Potency,[1],inactive
same,outcome,[3],inactive
same,outcome,[4],inactive
same,outcome,[5],inactive
same,Potency,[6],inactive
same,Potency,[7],inactive
same,Potency,[8],inactive
same,Potency,[9],inactive
same,outcome,[10],inactive
same,Potency,[13],inactive
same,Potency,[11],inactive
[Cl][Sn]([Cl])([Cl])[Cl],Potency,[1],inactive
same,outcome,[2],inactive
same,outcome,[3],inactive
same,outcome,[4],inactive
same,outcome,[5],inactive
same,Potency,[6],inactive
same,Potency,[7],inactive
same,Potency,[8],inactive
same,Potency,[9],inactive
same,outcome,[10],inactive
same,Potency,[13],inactive
same,Potency,[11],inactive
COc1ccc2c(c1OC)CN1CCc3cc4c(cc3C1C2)OCO4 (centres undefined),Potency,[1],inactive
same,outcome,[3],inactive
same,outcome,[4],inactive
same,outcome,[5],inactive
same,Potency,[6],inactive
same,Potency,[7],inactive
same,Potency,[8],inactive
same,Potency,[9],inactive
same,outcome,[10],inactive
same,Potency,[11],inactive
CCCCOP(=O)(O)OCCCC,Potency,[1],inactive
same,outcome,[2],inactive
same,outcome,[3],inactive
same,outcome,[4],inactive
same,outcome,[5],inactive
same,Potency,[6],inactive
same,Potency,[7],inactive
same,Potency,[8],inactive
same,Potency,[9],inactive
same,outcome,[10],inactive
same,Potency,[13],inactive
same,Potency,[11],inactive
COP(=S)(OC)Oc1ccc(S(N)(=O)=O)cc1,Potency,[1],inactive
same,outcome,[2],inactive
same,outcome,[3],inactive
same,outcome,[4],inactive
same,outcome,[5],inactive
same,Potency,[6],inactive
same,Potency,[7],inactive
same,Potency,[8],inactive
same,Potency,[9],inactive
same,outcome,[10],inactive
same,Potency,[13],inactive
same,Potency,[11],inactive
COc1cc(C[C@@H](C)N)c(OC)cc1C,outcome,[2],inactive
same,outcome,[3],inactive
same,outcome,[4],inactive
same,outcome,[5],inactive
same,Potency,[6],inactive
same,Potency,[7],inactive
same,Potency,[8],inactive
same,Potency,[9],inactive
same,outcome,[10],inactive
same,Potency,[13],inactive
same,Potency,[11],inactive
CCCCCCI,Potency,[1],inactive
same,outcome,[3],inactive
same,outcome,[4],inactive
same,outcome,[5],inactive
same,Potency,[6],inactive
same,Potency,[7],inactive
same,Potency,[8],inactive
same,Potency,[9],inactive
same,outcome,[10],inactive
same,Potency,[13],inactive
same,Potency,[11],inactive
N#CCBr,Potency,[1],inactive
same,outcome,[2],inactive
same,outcome,[3],inactive
same,outcome,[4],inactive
same,outcome,[5],inactive
same,Potency,[6],inactive
same,Potency,[7],inactive
same,Potency,[8],inactive
same,Potency,[9],inactive
same,outcome,[10],inactive
same,Potency,[13],inactive
same,Potency,[11],inactive
CCOP(=S)(OCC)SCSP(=S)(OCC)OCC,Potency,[1],inactive
same,outcome,[2],inactive
same,outcome,[3],inactive
same,outcome,[4],inactive
same,outcome,[5],inactive
same,Potency,[6],inactive
same,Potency,[7],inactive
same,Potency,[8],inactive
same,Potency,[9],inactive
same,Potency,[11],inactive
same,Potency,[12],inactive
O=[N+]([O-])c1cccc(O)c1,Potency,[1],inactive
same,outcome,[3],inactive
same,outcome,[4],inactive
same,outcome,[5],inactive
same,Potency,[6],inactive
same,Potency,[7],inactive
same,Potency,[8],inactive
same,outcome,[10],inactive
same,Potency,[11],inactive
same,Potency,[14],inactive
CC1COC2(c3ccccc3Cl)c3cc(Cl)ccc3NC(=O)CN12 (centres undefined),Potency,[1],inactive
same,outcome,[2],inactive
same,outcome,[3],inactive
same,outcome,[4],inactive
same,outcome,[5],inactive
same,Potency,[6],inactive
same,Potency,[7],inactive
same,Potency,[8],inactive
same,Potency,[9],inactive
same,Potency,[11],inactive
same,Potency,[12],29.8 µM (active)
same,Potency,[14],inactive
O=C1c2ccccc2C(=O)c2ccccc21,outcome,[2],inactive
same,outcome,[3],inactive
same,outcome,[4],inactive
same,outcome,[5],inactive
same,Potency,[6],inactive
same,"activity, negative = cytotoxicity",[7],-0.509% [at 19 µM]
same,"activity change, negative = inhibition",[8],99.4% [at 19 µM]
same,activation,[10],11.5% [at 15.8 µM]
same,activation,[15],2.89% [at 15.8 µM]
same,"activity change, negative = cytotoxicity",[13],3.01% [at 15.8 µM]
same,"activity change, negative = cytotoxicity",[11],3.84% [at 19 µM]
same,"activity, negative = inhibition",[12],14.2% [at 19 µM]
c1cc[c]([Hg][c]2ccccc2)cc1,Potency,[1],49 µM (active)
same,outcome,[2],inactive
same,outcome,[3],inactive
same,outcome,[4],inactive
same,outcome,[5],inactive
same,Potency,[6],inactive
same,Potency,[7],27.3 µM (active)
same,Potency,[8],19.3 µM (active)
same,Potency,[9],inactive
same,Potency,[11],inactive
same,Potency,[12],inactive
same,Potency,[14],8.63 µM (active)
COC(=O)COc1ccc(Cl)cc1Cl,outcome,[2],inactive
same,outcome,[3],inactive
same,outcome,[4],inactive
same,outcome,[5],inactive
same,Potency,[6],inactive
same,Potency,[7],inactive
same,Potency,[8],inactive
same,outcome,[10],inactive
same,Potency,[15],inactive
same,Potency,[13],inactive
same,Potency,[11],inactive
same,Potency,[12],inactive
same,Potency,[14],inactive
N#CC(O)c1ccccc1 (centres undefined),outcome,[2],inactive
same,outcome,[3],inactive
same,outcome,[4],inactive
same,outcome,[5],inactive
same,Potency,[6],inactive
same,Potency,[7],inactive
same,Potency,[8],inactive
same,Potency,[9],inactive
same,outcome,[10],inactive
same,Potency,[11],inactive
CN(N=O)C(N)=O,Potency,[1],inactive
same,outcome,[2],inactive
same,outcome,[3],inactive
same,outcome,[4],inactive
same,outcome,[5],inactive
same,Potency,[6],inactive
same,Potency,[7],inactive
same,Potency,[8],inactive
same,Potency,[9],inactive
same,Potency,[15],inactive
same,Potency,[13],inactive
same,Potency,[11],inactive
same,Potency,[12],inactive
